Among the data in PubChem BioAssay are z-score and composite z-score values, retold here.

The nature of test [1]: optical density shifts of acrAB sulA E. coli – strain DRC41, OD650, 48 h, E. coli filamentation inducer project, primary screen (AID 1152).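 Further: E. coli MC1000 strain DRC41 lacking acrAB efflux pump and sulA.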 The settings on record: higher = more signal, called active from +8 up or from −8 down.
A short description of test [2]: probe aLefty1 binding on compound microarray – biochemical, small-molecule microarray, 635/667 nm fluorescence, primary screen (AID 1153).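 Further: score merges spot fluorescence with signal-to-noise ratio from the scanned slide images.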 The settings on record: higher = more signal.
The nature of test [3]: plasmodial surface anion channel blockers, osmotic lysis – cell-based, P. falciparum Indochina, OD700, 1 h, primary screen (AID 1154). The settings on record: P. falciparum Indochina infected RBC osmotic lysis, higher = more signal, called active from +8 up or from −8 down.
The nature of test [4]: plasmodial surface anion channel blockers, osmotic lysis – cell-based, P. falciparum Indochina, OD700, 2 h, primary screen (AID 1155).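 Further: lysis reports solute entry through the parasite surface anion channel PSAC.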 The settings on record: P. falciparum Indochina infected erythrocytes, higher = more signal, called active from +8 up or from −8 down.
A short description of test [5]: changes in parasitized red cell lysis, either direction – P. falciparum Indochina, OD700, 3 h, PSAC antagonist project, primary screen (AID 1156). The settings on record: P. falciparum-infected erythrocytes, osmotic lysis, higher = more signal, called active from +8 up or from −8 down.
Test [6] can be described thus: plasmodial surface anion channel blockers, osmotic lysis – cell-based, P. falciparum Indochina, OD700, 18 h, primary screen (AID 1157). The settings on record: P. falciparum Indochina infected erythrocytes, osmotic lysis OD700, 18 h; higher = more signal, called active from +8 up or from −8 down.
Test [7] in a line: S6 kinase pathway phospho-S6 level changes – cell-based, A549, cytoblot, luminescence, serum-stimulated, primary screen (AID 1158).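 Further: serum-stimulated A549 lung adenocarcinoma cells; signal is phosphorylated S6 detected by cytoblot immunostaining with HRP secondary.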 The settings on record: 5 h, higher = more signal.
Test [8] concerns the target NADPH oxidase 2 (Homo sapiens) (UniProt P04839). Kind of test: compounds shifting NOX2 Amplex Red fluorescence – cell-based, HEK293-NOX2, PMA-stimulated, NOX inhibitor project, primary screen (AID 1159). Further: test concentration not given here. The settings on record: 45 min, higher = more signal, called active from +8 up or from −8 down.
Test [9] deals with NADPH oxidase 4 (Homo sapiens) (UniProt Q9NPH5). Kind of test: compounds shifting NOX4 Amplex Red fluorescence – cell-based, HEK293-NOX4, tetracycline-induced, NOX inhibitor project, primary screen (AID 1160). The settings on record: HEK293-NOX4, Amplex Red H2O2 fluorescence, 45 min; higher = more signal, called active from +8 up or from −8 down.
Chain of NADPH oxidase 4 (Homo sapiens) (Q9NPH5 whole entry, looked up): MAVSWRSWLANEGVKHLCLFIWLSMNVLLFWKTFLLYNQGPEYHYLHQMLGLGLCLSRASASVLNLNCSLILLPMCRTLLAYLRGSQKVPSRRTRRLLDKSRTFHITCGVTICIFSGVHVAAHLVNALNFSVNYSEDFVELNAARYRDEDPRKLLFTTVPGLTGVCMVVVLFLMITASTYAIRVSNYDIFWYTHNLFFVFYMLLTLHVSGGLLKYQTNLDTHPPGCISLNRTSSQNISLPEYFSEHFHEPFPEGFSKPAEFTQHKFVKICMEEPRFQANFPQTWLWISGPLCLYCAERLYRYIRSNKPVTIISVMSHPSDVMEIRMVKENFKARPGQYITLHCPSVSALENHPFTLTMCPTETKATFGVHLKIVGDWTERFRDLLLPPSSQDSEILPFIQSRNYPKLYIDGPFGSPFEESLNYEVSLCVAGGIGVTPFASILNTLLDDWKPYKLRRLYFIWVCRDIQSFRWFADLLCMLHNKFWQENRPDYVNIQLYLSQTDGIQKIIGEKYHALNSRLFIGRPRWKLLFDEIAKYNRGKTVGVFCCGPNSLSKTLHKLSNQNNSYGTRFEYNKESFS
Test [10] addresses NADPH oxidase 5 (Homo sapiens) (UniProt Q96PH1). Kind of test: compounds shifting NOX5 Amplex Red fluorescence – cell-based, HEK293-NOX5, NOX inhibitor project, primary screen (AID 1161). The settings on record: HEK293-NOX5, ionomycin, 45 min, higher = more signal.
A short description of test [11]: compound effects on lung adenocarcinoma cell viability – A549, calcein-AM fluorescence, 48 h, basal, profiling panel (AID 1162). Further: test concentration not given here. The settings on record: higher = more signal.
A short description of test [12]: compound effects on differentiated 3T3-L1 adipocyte viability – cell-based, 3T3-L1 adipocytes, calcein-AM fluorescence, 48 h, basal, profiling panel (AID 1163). Further: test concentration not given here. The settings on record: 3T3-L1 adipocytes viability, higher = more signal.
A short description of test [13]: compound effects on hepatocellular carcinoma cell viability – HepG2, calcein-AM fluorescence, 48 h, basal, profiling panel (AID 1164). Further: test concentration not given here. The settings on record: higher = more signal.
Test [14] is described as follows: compound effects on multiple myeloma cell viability – MM1S, calcein-AM fluorescence, 48 h, basal, profiling panel (AID 1165).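 Further: viability of MM1S multiple myeloma cells under basal unstimulated conditions; test concentration not given here.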 The settings on record: higher = more signal.
A short description of test [15]: calcein-AM signal in unstimulated myeloma cells – cell-based, calcein-AM fluorescence, 48 h, PK04 Diversity Set, profiling panel (AID 1166).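 Further: cells grown under basal conditions without added stimulus; test concentration not given here.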 The settings on record: RPMI8226 myeloma viability, higher = more signal.
Test [16] can be described thus: JC-1 mitochondrial signal, unstimulated HepG2 cells – cell-based, JC-1 fluorescence, 24 h, 100 nL compound, profiling panel (AID 1167). Further: test concentration not given here. The settings on record: HepG2 mitochondrial potential, higher = more signal.
Test [17] can be described thus: JC-1 mitochondrial signal, unstimulated adipocytes – cell-based, JC-1 fluorescence, 3T3-L1 adipocytes, 24 h, 100 nL compound, profiling panel (AID 1168). Further: test concentration not given here. The settings on record: JC-1 mitochondrial fluorescence, higher = more signal, called active from +8 up or from −8 down.
Test [18] in a line: JC-1 mitochondrial signal, unstimulated myeloma cells – cell-based, JC-1 fluorescence, RPMI8226, 24 h, 100 nL compound, profiling panel (AID 1169). Further: test concentration not given here. The settings on record: JC-1 mitochondrial potential fluorescence, higher = more signal.
Test [19] is described as follows: JC-1 mitochondrial signal, unstimulated MM1S myeloma – cell-based, JC-1 fluorescence, 24 h, 100 nL compound, profiling panel (AID 1170). Further: test concentration not given here. The settings on record: MM1S mitochondrial potential, higher = more signal.
A short description of test [20]: resazurin metabolic signal in A549 cells – cell-based, resazurin fluorescence, 24 h, PK04 Diversity Set, profiling panel (AID 1171). Further: test concentration not given here. The settings on record: A549 viability, higher = more signal, called active from +8 up or from −8 down.

Active and inactive are the calls of the source.

Chain of NADPH oxidase 2 (Homo sapiens) (P04839 whole entry, looked up): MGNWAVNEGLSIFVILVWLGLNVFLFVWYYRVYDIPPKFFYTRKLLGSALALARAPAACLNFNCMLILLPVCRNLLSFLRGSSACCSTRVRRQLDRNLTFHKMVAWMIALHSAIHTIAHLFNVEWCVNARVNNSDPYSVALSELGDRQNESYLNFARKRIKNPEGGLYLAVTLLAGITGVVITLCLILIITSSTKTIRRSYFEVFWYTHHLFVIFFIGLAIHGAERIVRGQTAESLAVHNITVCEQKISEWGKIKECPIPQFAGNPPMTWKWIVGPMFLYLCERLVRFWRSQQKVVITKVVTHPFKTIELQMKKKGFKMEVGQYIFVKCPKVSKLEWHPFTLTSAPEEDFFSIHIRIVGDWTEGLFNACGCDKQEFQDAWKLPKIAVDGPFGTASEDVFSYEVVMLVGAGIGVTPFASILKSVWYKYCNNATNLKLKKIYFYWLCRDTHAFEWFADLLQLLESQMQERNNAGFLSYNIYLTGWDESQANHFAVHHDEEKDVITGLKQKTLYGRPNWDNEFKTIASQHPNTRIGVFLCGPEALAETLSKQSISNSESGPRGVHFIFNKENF
Chain of NADPH oxidase 5 (Homo sapiens) (Q96PH1 whole entry, looked up): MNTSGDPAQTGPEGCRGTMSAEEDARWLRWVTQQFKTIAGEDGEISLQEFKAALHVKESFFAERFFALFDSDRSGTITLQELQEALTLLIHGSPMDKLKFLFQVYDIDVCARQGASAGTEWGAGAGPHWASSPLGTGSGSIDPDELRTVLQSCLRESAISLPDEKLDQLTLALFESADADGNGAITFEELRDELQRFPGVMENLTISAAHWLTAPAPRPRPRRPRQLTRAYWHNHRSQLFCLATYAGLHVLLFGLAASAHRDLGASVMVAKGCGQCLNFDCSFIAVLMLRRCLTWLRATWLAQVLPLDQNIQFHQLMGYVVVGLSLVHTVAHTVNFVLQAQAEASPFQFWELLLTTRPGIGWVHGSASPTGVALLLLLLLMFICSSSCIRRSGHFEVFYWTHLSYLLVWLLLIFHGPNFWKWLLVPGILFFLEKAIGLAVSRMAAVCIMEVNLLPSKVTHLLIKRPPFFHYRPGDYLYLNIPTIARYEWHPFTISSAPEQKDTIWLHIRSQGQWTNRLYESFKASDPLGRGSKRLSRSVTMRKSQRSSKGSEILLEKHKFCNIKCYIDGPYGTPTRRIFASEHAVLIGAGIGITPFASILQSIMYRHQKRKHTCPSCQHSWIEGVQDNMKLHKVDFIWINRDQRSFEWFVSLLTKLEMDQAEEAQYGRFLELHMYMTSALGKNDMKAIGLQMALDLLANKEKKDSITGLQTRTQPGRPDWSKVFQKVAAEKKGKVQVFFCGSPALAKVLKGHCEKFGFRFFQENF

On to `CC(C)C(CO)N1C(=O)[C@@H]2[C@H]3C(=O)OCC=C[C@H]3OC23C=CCN(c2ccc(Cl)cc2)C(=O)[C@@H]13` (stereo not given in full), for which the z-score was 0.284 (inactive) in [1]; 0.0695 (inactive) in test [3]; 0.406 (inactive) in [4]; 1.06 (inactive) in test [5]; 0.035 (inactive) in test [6]; -0.4 in test [7]. The z-score in test [8] is 1.1 (inactive); in [9], 0.164 (inactive); in test [10] it was 1.78; in [11], -0.713; in [12] it was 0.556; in test [13], 0.813. Further, the z-score in test [14] is 1.04; in test [15], -0.356; in test [16], 0.465; in test [17], 0.959 (inactive); in test [18] it was -0.212; in test [19], 0.497. Moreover, the z-score in test [20] is 0.504 (inactive). In test [2], the composite z-score is -0.0642.
Turning to `O=C1OCCC=C[C@H]2OC34C=CCN(c5ccc6ccccc6c5)C(=O)[C@H]3N(CCCO)C(=O)[C@@H]4C12` (stereo not given in full), the z-score in test [1] was 0.181 (inactive); in test [3], 0.204 (inactive); in test [4] it was -0.568 (inactive); in [5], 0.676 (inactive); in test [6], -1.27 (inactive); in [7], 0.684. Moreover, the z-score is 0.755 (inactive) in test [8]; -0.644 (inactive) in test [9]; 0.741 in test [10]; 0.167 in test [11]; 1.41 in test [12]; -0.16 in [13]. In addition, the z-score is 0.441 in test [14]; -0.556 in [15]; -0.458 in test [16]; 0.241 (inactive) in [17]; -0.0315 in test [18]; -0.89 in test [19]. The z-score in [20] is -0.391 (inactive). In test [2], this molecule had a composite z-score of -0.291.
Regarding `CCCCC(CC)C(O)C1C=CC2C(=O)N(C)C(=O)C2N1Nc1ccccc1` (stereo not given), the z-score in test [1] was -1.34 (inactive); in test [3], 0.755 (inactive); in [4] it was 0.916 (inactive); in [5], -0.0492 (inactive); in test [6], 0.827 (inactive); in test [7], -0.778. For the same molecule, the z-score in [8] is -1.45 (inactive); in test [9] it was -3.67 (inactive); in test [10], -3.2; in test [11] it was -0.959; in test [12], -1.12; in test [13], -0.195. The z-score in test [14] was -0.0591; in [15], -0.885; in [16] it was -1.02; in test [17], -1.03 (inactive); in test [18], -0.3; in test [19], -0.348. Also, the z-score in [20] is -0.83 (inactive). In addition, the composite z-score in test [2] worked out at 0.443.
With `CC(C)(C)OC(=O)CC[C@@]1(C(=O)NCC(O)CO)N=C(c2ccc(OCCCO)cc2)O[C@@H]1c1ccccc1CN=[N+]=[N-]` (stereo not given in full), the z-score in test [1] was 0.399 (inactive); in [3], 25.3 (active); in test [4], 5.67 (inactive); in [5], 0.814 (inactive); in test [6] it was 0.936 (inactive); in [7] it was 0.906. Further, the z-score is 1.18 (inactive) in [8]; 0.87 (inactive) in test [9]; 0.416 in test [10]; 1.25 in test [11]; 0.478 in test [12]; -0.0162 in test [13]. In addition, the z-score in test [14] is -0.217; in test [15] it was -0.34; in test [16] it was 0.0542; in test [17], 0.0122 (inactive); in test [18], -0.418; in test [19], 1.12. For the same molecule, the z-score in test [20] is 0.0255 (inactive). This molecule also displayed a composite z-score in [2] of 0.258.
For `CC(CO)N1C(=O)[C@@H]2[C@H]3C(=O)OCC=C[C@H]3OC23C=CCN(Cn2nnc4ccccc42)C(=O)[C@@H]13` (stereo not given in full), the z-score was -0.597 (inactive) in [1]; 0.638 (inactive) in test [3]; 0.359 (inactive) in test [4]; 0.029 (inactive) in [5]; 0.0866 (inactive) in [6]; -0.0773 in test [7]. Also, the z-score in [8] is 0.698 (inactive); in [9], 0.672 (inactive); in test [10] it was 1.78; in test [11], -0.671; in test [12], -0.948; in test [13], -0.907. Moreover, the z-score in [14] is 0.07; in test [15] it was -0.637; in test [16], -1.23; in test [17], -0.529 (inactive); in [18] it was 0.241; in test [19] it was -0.226. Moreover, the z-score in test [20] was -0.382 (inactive). In test [2], this molecule came in with a composite z-score of -0.147.
`C[N+](C)(C)CCCCCCNC(=O)[C@@H]1C[C@@H]2C(=O)N3CCC[C@H]3C(=O)N2[C@@H]1c1ccc(O)cc1`: the z-score is 0.524 (inactive) in [1]; 1.55 (inactive) in [3]; -0.15 (inactive) in [4]; -0.72 (inactive) in test [5]; -0.117 (inactive) in test [6]; -0.196 in [7]. The z-score is -0.425 (inactive) in test [8]; 0.375 (inactive) in [9]; -0.233 in test [10]; -0.134 in test [11]; -0.329 in test [12]; -0.526 in [13]. In addition, the z-score is -0.403 in [14]; -0.106 in test [15]; -1 in test [16]; -0.362 (inactive) in test [17]; -0.101 in test [18]; -0.637 in test [19]. Moreover, the z-score in [20] is 1.78 (inactive). In addition, in test [2], the composite z-score was -0.021.
Turning to `CCOC(=O)[C@@H]1CCCCN1C(=O)C(=O)OC`, the z-score in test [1] is -0.446 (inactive); in test [3], -1.11 (inactive); in [4], -0.164 (inactive); in [5] it was -0.306 (inactive); in test [6], -0.262 (inactive); in test [7], -0.523. Also, the z-score is 0.296 (inactive) in test [8]; -0.28 (inactive) in test [9]; 0.153 in test [10]; -0.856 in [11]; -0.116 in test [12]; 0.0129 in [13]. The z-score in [14] is 0.143; in [15] it was 0.13; in test [16], -0.684; in [17], -0.603 (inactive); in test [18], -0.0109; in test [19], 0.0743. Further, in test [20], the z-score is -0.599 (inactive). In addition, the composite z-score in test [2] is -0.0515.
For `CCCC=C(CCC)[C@@H](NC(=O)C(C)(C)C)c1ccc(C(=O)OC)cc1`, the z-score is -1.31 (inactive) in test [1]; 0.494 (inactive) in test [3]; 0.889 (inactive) in [4]; -1.28 (inactive) in test [5]; 1.21 (inactive) in test [6]; 0.0791 in test [7]. For the same molecule, the z-score is -0.129 (inactive) in test [8]; 0.624 (inactive) in test [9]; 2.5 in [10]; -1.01 in [11]; -0.886 in test [12]; -0.47 in test [13]. Also, the z-score in test [14] was -0.695; in test [15] it was -2.08; in [16], 3.69; in test [17], -0.614 (inactive); in test [18], -0.118; in [19], -0.459. Also, the z-score in test [20] was 0.821 (inactive). The composite z-score in test [2] was found to be 0.666.
Turning to `CCOC(=O)C[C@H]1[C@H](OC(=O)c2ccc(-c3ccccc3)cc2)[C@@H](NC(=O)CC(C)C)c2cc(OCCCO)ccc2N1C(=O)c1ccc2ccccc2n1`, the z-score in test [1] is -0.0672 (inactive); in [3] it was 2.19 (inactive); in [4] it was 0.0409 (inactive); in test [5], 0.457 (inactive); in test [6], 0.238 (inactive); in test [7], 0.2. Also, the z-score in test [8] is -1.89 (inactive); in test [9] it was 0.452 (inactive); in [10] it was -0.0775; in test [11] it was 1.37; in [12], 0.556; in test [13] it was 0.627. For the same molecule, the z-score in test [14] was 0.139; in [15], 0.0627; in [16], 1.66; in test [17] it was 1.47 (inactive); in [18], -0.233; in test [19], -0.411. In test [20], the z-score is 0.713 (inactive). The molecule further displayed a composite z-score in test [2] of -0.274.
